Hit rate of the full screen: of about 16,000 compounds, about 5,700 (36%) were called active. Not shown: some 24% with an inconclusive outcome. This is one part of the list. A number with no mark means an inactive call. Calls come from the whole dose curve; as a rule, active = well fitted curve in the direction sought with a large enough effect; inconclusive = small, poorly fitted or top-dose-only effect, or effect the other way; inactive = no such curve, though single readings can be large or run the other way.
These compounds were tested against Cytochrome P450 1A2 (Homo sapiens) (UniProt P05177) (assay: Cytochrome panel assay with activity outcomes). Settings: recombinant CYP, pro-luciferin dealkylation, luminescence, p450-cyp1a2; series mostly up to 57.1 µM; activity, negative = inhibition: at the top concentration.
Cytochrome P450 1A2 (Homo sapiens), sequence (P05177 whole entry, looked up): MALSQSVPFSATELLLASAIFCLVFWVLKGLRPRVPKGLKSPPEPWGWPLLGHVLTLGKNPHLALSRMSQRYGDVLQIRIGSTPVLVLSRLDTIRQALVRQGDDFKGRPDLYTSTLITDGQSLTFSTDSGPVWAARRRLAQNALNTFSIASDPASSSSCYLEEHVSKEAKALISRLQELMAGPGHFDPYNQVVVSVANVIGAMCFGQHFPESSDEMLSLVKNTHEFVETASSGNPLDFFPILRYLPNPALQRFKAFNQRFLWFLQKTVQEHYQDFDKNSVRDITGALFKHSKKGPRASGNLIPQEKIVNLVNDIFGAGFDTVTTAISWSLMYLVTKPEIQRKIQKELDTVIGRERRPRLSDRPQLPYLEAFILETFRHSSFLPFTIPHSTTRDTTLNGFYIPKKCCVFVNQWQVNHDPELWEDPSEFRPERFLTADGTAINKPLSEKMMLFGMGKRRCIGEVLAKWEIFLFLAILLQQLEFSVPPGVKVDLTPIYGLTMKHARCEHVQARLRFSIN
% is set by controls: 0 for no effect and ±100 for the full control effect.

SMILES	AC50	activity, negative = inhibition
Cc1ccc(Oc2nc(-c3ccccc3)ncc2S(C)(=O)=O)cc1	2820 nM (active)	
CCCCN1C(=O)CC(Sc2ccccc2C(=O)O)C1=O (stereo not given)		-6.77%
O=C(O)/C=C\[C@H](O)c1ccc(Cl)cc1		-18%
O=C(O)[C@@H](O)[C@@H](O)[C@H](O)[C@H](O)CO		-5.55% [at 2.29 µM]
CC1=CC2=NC(=O)CC(C)(C(=O)N(CC(=O)NC(C)(C)C)Cc3cccs3)N2C=C1 (stereo not given)		11.6%
O=C(NCc1ccco1)c1ccc2c(=O)n(-c3ccccc3)c(=S)[nH]c2c1		-1.5%
O=c1cnc2cnc(Nc3ccccc3)nc2n1C[C@H]1CCCO1	794 nM (active)	
Cc1cccc(-n2nc([N+](=O)[O-])c(=NCc3cccnc3)n2O)c1	2000 nM (active)	
Cc1ccc(S(=O)(=O)N2CCCC(C(=O)NCCCN3CCCCC3C)C2)cc1 (stereo not given)		-8.71%
CC(C)(C)c1onc(OCP(=O)(O)O)c1C[C@@H](N)C(=O)O		-17.2%
Cc1ccccc1-c1nc(-n2ccnc2)c2ccccc2n1	316 nM (active)	
CCN(CC)c1ccc2cc(C(C)=O)c(=O)oc2c1	891 nM (active)	
N#Cc1cc(-c2ccc(Cl)cc2)cnc1Sc1ccccc1	398 nM (active)	
O=c1oc2cc(Oc3ccc(C(F)(F)F)cc3[N+](=O)[O-])ccc2c2c1CCCC2		-1.9%
CN1C(=O)NC(c2ccc(O)cc2)C(C(=O)c2cccs2)C1(O)C(F)(F)F (stereo not given)		-30.6%
O=C(NCCCc1ccccc1)c1cccs1	11200 nM (active)	
C[C@@H](CSC(=N)N)C(N)=O		-6.57% [at 2.29 µM]
NOCC(=O)O		-5.6%
COC(=O)c1cc(C#N)c(Oc2ccc(OC)cc2)nc1C	4470 nM (active)	
O=S(=O)(c1ccccc1)N1CCC2(CCN(Cc3ccccc3)CC2)CC1		-2.85%
COCOc1ccc(Br)cc1C(=O)[C@H]1O[C@H]1c1cccc(OC)c1		-9.07% [at 11.4 µM]
CN1CCN(/C=N/C2=C(C#N)C(c3ccccc3)C3=C(CC(C)(C)CC3=O)O2)CC1 (stereo not given)		-16.3%
CCNc1ncc2nc(-c3cccs3)c(=O)n(Cc3cccs3)c2n1	1260 nM (active)	
Cc1ccc(-c2nc3c(=O)n(C)c4ccccc4c3o2)cc1	398 nM (active)	
O=S(=O)(c1ccccc1)N1CCC2(CC1)CN(Cc1ccccc1)C2		-8.56%

SMILES	AC50	activity, negative = inhibition
COc1ccc(NC(=O)/C(=C\c2cc(OC)c(OC)cc2[N+](=O)[O-])NC(=O)c2ccccc2)cc1		9.17%
CC(C)C(C(=O)O)N1C(=O)/C(=C/C=C/c2ccco2)SC1=S (stereo not given)		-22%
CCCc1nnc(SCC(=O)N2CCCCC2C)n1CC1CCCO1 (stereo not given)		17.6%
CN(C)S(=O)(=O)c1ccc(NC(=O)c2cc(F)c(F)cc2Cl)cc1		7.7%
CC1(C)CCCN(C(=O)N2c3ccccc3Sc3ccccc32)C1		-13.2%
Cc1cccc(CNc2nc(-c3ccccc3CN(C)C)nc3ccccc23)c1	3160 nM (active)	
CCOC(=O)c1sc(NC(=O)CSc2n[nH]c(-c3ccc(Cl)cc3Cl)n2)c(C#N)c1C	14100 nM (active)	
Cc1ccc(S(=O)(=O)N[C@H]2COC(=O)[C@@H](C)COC(=O)[C@H](C)NC(=O)C/C=C\[C@H]2C)cc1		-11.4% [at 11.4 µM]
Cn1c(=O)c2nc(-c3ccccc3)oc2c2ccccc21	398 nM (active)	
O=[N+]([O-])c1cccc(/C=N\Nc2ccc3ccccc3n2)c1O	794 nM (active)	
O=C(Cc1ccc(Br)cc1)OCC(=O)c1ccc2c(c1)OCCO2	12600 nM (active)	
COc1cccc(-c2ccc3ncnc(NCCNC(C)=O)c3c2)c1	3160 nM (active)	
Clc1ccc(-c2ccnc(Oc3cc(Cl)ccc3Cl)n2)cc1	447 nM (active)	
CC(=O)Nc1ccc(NC2=Nc3ccccc3N3C2=Nc2c(c(C)nn2-c2ccccc2)C3c2ccccc2)cc1 (stereo not given)		4.37%
CCN1CCN(c2nc3c(c(=O)[nH]c(=O)n3C)n2CCCSc2ncccn2)CC1		4.05%
CCOC(=O)C1=C2SCC(=O)N2C(N)=C(C#N)C1	1260 nM (active)	
CCN(c1ccc(NC(=O)COC(=O)c2ccc3ccccc3n2)cc1)C(C)C	2510 nM (active)	
ClC(Cl)(Cl)C(N1CCN(c2ccccc2)CC1)N1CCN(c2ccccc2)CC1		-14.9% [at 2.29 µM]
COC(=O)C/C=C\[C@H](C)[C@H](CO)NS(=O)(=O)c1ccc(C)cc1		-2.78% [at 11.4 µM]
CCOCC(=O)Nc1cc(C(=O)Nc2cccc(C)c2C)ccc1Cl	5010 nM (active)	
COCC(=O)N1CCC2(CCCN(Cc3ccccc3OC)C2)CC1		-2.98%
COc1ccc(NC(=O)CCNS(=O)(=O)c2ccc3c(c2)c(=O)n(C)c(=O)n3C)cc1		7.33%
CCc1c(C(=O)O)[nH]c2ccc(Br)cc12	5010 nM (active)	
O=c1c2ccccc2sc2c(CO)ccc(NCCN3CCCCC3)c12	1580 nM (active)	
CCOC(=O)c1c(C)n(C)c2ccc(OC)c(NC(=O)CN3CCCCC3)c12	15800 nM (active)	
